Source: PubChem BioAssay
SDO1 yeast rescue = restores growth of sdo1-depleted yeast | S. cerevisiae sdo1-depleted JHY4D growth rescue, OD600 30 h; active compounds read high; pdr5 snq2 efflux-pump mutant strain | z-score at 10 µM | 140,000 compounds, 0.21% hits;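 active means z-score above 3 at both the 24 hr and the 30 hr optical density reads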;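 further: z-score against mean and SD of all compound wells on the same plate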
ROMK primary = modulates human ROMK potassium channel activity; AID 1918; 130,000 compounds, 2% hits; Tet-inducible ROMK, thallium flux fluorescence; actives lie on both sides; B-score at 10 µM;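 active means signal ratio slope over the read window, or its plate-corrected B-score, at least 3 SD from the plate mean, either direction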;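 further: B-score of the F/F0 ratio slope over 7 to 12 s after thallium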
Target sequence (P48048 whole entry, looked up): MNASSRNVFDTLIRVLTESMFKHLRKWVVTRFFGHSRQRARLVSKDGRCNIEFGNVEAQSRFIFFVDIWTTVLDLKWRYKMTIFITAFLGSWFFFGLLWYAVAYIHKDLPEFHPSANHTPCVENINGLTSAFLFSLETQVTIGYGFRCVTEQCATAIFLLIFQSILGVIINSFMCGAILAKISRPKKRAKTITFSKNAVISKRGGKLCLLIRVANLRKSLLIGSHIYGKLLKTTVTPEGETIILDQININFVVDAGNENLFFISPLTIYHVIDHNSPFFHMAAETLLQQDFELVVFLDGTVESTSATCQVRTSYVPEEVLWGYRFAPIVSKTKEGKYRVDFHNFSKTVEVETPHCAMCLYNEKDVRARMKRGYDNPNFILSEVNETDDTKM
INS promoter inh = TRM-6 insulin promoter activity inhibition; 130,000 compounds, 0.9% hits; AID 1273; TRM-6 cells (human fetal islet line), insulin promoter-eGFP reporter, imaging; reporter expression induced with tamoxifen; inhibition, % at 2 µM;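 active means inhibition above the mean plus 3 SD, with well images judged a real hit on visual review, cut at about 60% in these data, passing the limit was not always enough; inconclusive means inhibition over the cutoff but images rejected on review; inactive means inhibition not above the cutoff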
Measles CPE = protection of cells from measles virus; Measles virus-infected cells, CPE protection, absorbance; protection (pct of control), % at 4 µM; 140,000 compounds, 1.5% hits; AID 841; in the data active means protection mostly above about 24%, no sharp cut-off; inactive means mostly below about 26%
Numbers without * were called inactive; ? = inconclusive; / = not tested or not shown. The list is not random: actives were taken first. Their share in the collection is about 3%.

SMILES | SDO1 yeast rescue | ROMK primary | INS promoter inh | Measles CPE
O=C1NC(c2ccc3c(c2)OCO3)Oc2ccccc21 (configuration not stated) | 0.77 | / | / | 17.9
COc1cc(CC(=O)Nc2cccc(SC)c2)cc(OC)c1OC | / | -1.95 | 75.0* | /
CCOc1cccc(OCCCCN2CCOCC2)c1 | -1.98 | 0.581 | -42.9 | 79.9*
CCN(CC)C(=O)N1CCn2c(nc3ccccc32)C1 | 0.61 | / | -153.8 | 19.6
O=C(CN1CCN(C(=O)c2ccco2)CC1)Nc1ccccc1-c1ccccc1 | -0.56 | 0.0506 | / | 10.4
C=C(C)CNC(=S)N1CCNC(=O)C1CC(=O)OC (configuration not stated) | 0.53 | 0.0167 | 6.9 | 14.5
CCOC(=O)Cc1csc(NC(=O)c2cc3c(s2)CCCC3)n1 | -0.5 | -0.241 | 13.3 | 17.1
O=C(O)c1ccc(-c2nc3ccccc3[nH]2)cc1 | 0.45 | / | / | 2.8
COCCCNC(=O)CCc1ccc(S(=O)(=O)Nc2ccc(C)cc2)cc1 | -0.36 | 0.0328 | -8.3 | 8.3
CC(/C=C(\NC(=O)c1ccccc1)C(=O)N=Nc1c(O)[nH]c2ccc(C)cc12)=C\c1ccccc1 | 2.23 | -1.23 | 31.4 | 13.6
CC(/C=N/NC(=O)Cc1cccn1C)=C\c1ccccc1 | 0.89 | 0.1 | 75.0* | 5.9
CC1CN(CCCCOc2ccc(F)cc2)CC(C)O1 (configuration not stated) | / | -0.521 | / | /
O=C1[C@@H]2[C@H](C(=O)N1Cc1cccnc1)[C@H]1C=C[C@@H]2C1 | -0.28 | / | -46.1 | 5.2
Cc1ccn2c(CN(C)CCn3nc(C)cc3C)c(C(=O)N3CCCCCC3)nc2c1 | / | -0.115 | / | /
O=C(Cc1cccs1)N/N=C/C(Br)=C/c1ccccc1 | -0.8 | / | / | 48.3*
Cn1c(=O)[nH]c(NC2CCCCC2)c(N=O)c1=O | 1.42 | / | / | 40.8*
Fc1ccc(-c2n[nH]c(=S)n2CC2CCCO2)cc1 (configuration not stated) | -0.07 | 2.45* | / | 4.3
CCOC(=O)c1c(-c2ccc(F)cc2)csc1NC(=O)c1c(-c2ccccc2)noc1C | 0.99 | / | / | 67.0*
COC(=O)c1nc(NC(=O)C(C)(C)C)n[nH]1 | -0.45 | / | 48.0 | 35.8*
Cc1nn(C)cc1CN(C)C(=O)c1cc(COc2ccc(F)cc2F)on1 | / | 1.46 | 40.0 | /
CC(C)Oc1ccc(C(CC(=O)NCc2ccco2)c2ccccc2)cc1 (configuration not stated) | -1.07 | / | 28.6 | 24.1*
CC1Cc2ccccc2N1C(=O)CSc1nnc(Cn2nnc3ccccc32)n1C (configuration not stated) | -0.18 | -2.31 | / | 36.5*
CCC(=O)NNc1ncnc2ccccc12 | 0.16 | / | / | 91.8*
CC1(C)Cc2c(sc(NC(=O)C3CC(Cl)=CCC3C(=O)O)c2C#N)CO1 (configuration not stated) | / | -0.015 | / | /
Cc1oc(S(=O)(=O)N2CCOCC2)cc1C(=O)Nc1ccc(Cl)cc1 | / | 1.06 | / | /
SMILES | SDO1 yeast rescue | ROMK primary | INS promoter inh | Measles CPE
Cc1nn(CCC(=O)NNC(=S)NCC(C)C)c(C)c1Br | 0.66 | 0.222 | -26.7 | 32.9*
O=C(O)c1cn(-c2ccc(F)c(F)c2)c2c(F)c(F)c(F)c(F)c2c1=O | -0.75 | -0.936 | 33.3 | 4.5
COc1cc(CN2CCC(C(=O)N3CCN(c4ccccc4F)CC3)CC2)cc(OC)c1O | -0.57 | / | -72.7 | 51.4*
CC(C)Sc1nnc(CNC(=O)C23CC4CC(CC(C4)C2)C3)n1C1CCCCC1 | 0.79 | / | / | 3.2
CN1CCN(c2ccccc2NC(=O)c2ccc(N3CCCCC3)c([N+](=O)[O-])c2)CC1 | / | -2.25 | / | /
Cc1noc(NS(=O)(=O)c2ccc(NC(=O)Nc3ccc(Cl)c(Cl)c3)cc2)c1C | -0.34 | 2.26 | 75.0* | 3.5
NS(=O)(=O)c1ccc(CCNC(=O)/C=C/c2ccccc2[N+](=O)[O-])cc1 | / | -0.95 | 53.3 | /
CN(C)c1nc(Cl)nc(NCCOc2ccccc2)n1 | -0.29 | 0.796 | 65.5* | 25.5
CC(=O)Nc1ccc(/C=N/OCC(=O)Nc2ccc(C)cc2)cc1 | 0.09 | 0.0563 | -13.5 | 37.7*
COc1ccc(N2CCN(C(=O)c3ccc(NS(=O)(=O)c4cccc(F)c4)cc3)CC2)cc1 | 0.53 | / | 35.0 | 18.8*
NC(=O)c1ccc(NC(=O)COC(=O)c2cccc(Oc3ccccc3)c2)cc1 | 0.43 | 0.607 | 10.0 | 6.1
O=c1cc(O)c2c(=O)n(-c3ccccc3)c3c(c2o1)CCCCCC3 | -0.87 | / | 30.2 | 35.8*
O=C(CSc1nc(-c2ccccc2)cs1)N1CCN(C(=O)c2ccco2)CC1 | -0.45 | -1.18 | 6.1 | 17.9
Cc1ccc(NC(=S)c2nc3ccccc3[nH]2)cc1 | -1.29 | / | 80.7* | 3.7
O=C(COc1ccc2ccccc2c1)NCCNC(=O)COc1ccc2ccccc2c1 | -0.64 | -0.869 | -13.9 | 84.5*
OCCNCCCCOc1ccc(F)cc1 | 1.62 | / | -5.4 | 48.5*
Cc1cccc(CSCCNC(=O)c2ccc(CN3CCOCC3)cc2)c1 | -1.12 | -1.45 | 71.4* | 7.8
CC(=O)NC(C)C(=O)OCC(=O)Nc1ccc(Br)cc1 (configuration not stated) | 0.11 | 0.559 | 89.3* | 23.1
